For five compounds, outcome and AC50 results are on record in PubChem BioAssay (EPA / NIEHS).

Assay [1] can be described thus: CEETOX_H295R_ANDR: CeeTox H295R High-throughput Steroidogenesis Assay for Androstenedione (ANDR) (AID 2283436).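 Also: human H295R adrenal cells exposed for 48 h with androstenedione measured in medium.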 The following applies: actives raise or lower the signal. An outline of the steps: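 H295R cells, following OECD 456 with minor changes, exposed to chemicals for 48 h. Androstenedione in the medium was quantified by HPLC-MS/MS after MTBE extraction. Fitting was bidirectional versus DMSO; chemicals were diluted until MTT viability was ≥70%.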

The nature of assay [2]: CEETOX_H295R_ESTRONE: CeeTox H295R High-throughput Steroidogenesis Assay for Estrone (AID 2283441).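 Also: estrone secreted into medium measured by LC-MS/MS after dansyl derivatization.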 As to conditions: actives raise or lower the signal. An outline of the steps:
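H295R cells prestimulated 48 h with 10 uM forskolin, then exposed 48 h to chemicals in 0.1% DMSO final; estrone in medium extracted with MTBE, dansyl-derivatized, quantified by HPLC-MS/MS; bidirectional fitting versus DMSO, viability by MTT.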

Read-out in assay [3]: Fatty acid synthase (Homo sapiens) (UniProt P49327)
As to the kind of experiment: LTEA_HepaRG_FASN: Life Technologies and Expression Analysis (LTEA) Assay for Fatty Acid Synthase (FASN) using HepaRG (AID 2283448). The following applies: mRNA level, 48 h; actives raise or lower the signal. In outline: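 Differentiated HepaRG cells in serum-free induction medium exposed 48 h in duplicate to eight half-log concentrations, top 100 uM, 0.5% DMSO. FASN mRNA by qRT-PCR normalised to ACTB, GAPDH, POLR2A; bidirectional fit versus DMSO.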

Read-out in assay [4]: Cyclin D2 (CCND2), CCND2 (gene 894)
As to the kind of experiment: LTEA_HepaRG_CCND2: Life Technologies and Expression Analysis (LTEA) Assay for Cyclin D2 (CCND2) using HepaRG (AID 2283449).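 Also: CCND2 transcript measured by TaqMan qRT-PCR and normalised to three housekeeping genes.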 The following applies: mRNA level, 48 h; actives raise or lower the signal. In outline:
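Chemicals in 0.5% DMSO, eight half-log concentrations from 100 uM top, were applied in duplicate for 48 h to human HepaRG cells in serum-free induction medium. CCND2 mRNA by TaqMan qRT-PCR, normalised to ACTB/GAPDH/POLR2A; bidirectional fit versus DMSO.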

Read-out in assay [5]: Cyclin Dependent Kinase Inhibitor 1A (CDKN1A), CDKN1A (gene 1026)
The assay can be described thus: LTEA_HepaRG_CDKN1A: Life Technologies and Expression Analysis (LTEA) Assay for Cyclin Dependent Kinase Inhibitor 1A (CDKN1A) using HepaRG (AID 2283450). As to conditions: mRNA level, 48 h; actives raise or lower the signal. An outline of the steps: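 HepaRG, 48 h dosing, 8-pt half-log series from 100 uM top, 0.5% DMSO vehicle, duplicates. Readout: TaqMan qRT-PCR of CDKN1A transcript, housekeeping-normalized (ACTB, GAPDH, POLR2A). Up/down curve fit relative to DMSO.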

Read-out in assay [6]: Cyclin D1 (CCND1), CCND1 (gene 595)
The assay can be described thus: LTEA_HepaRG_CCND1: Life Technologies and Expression Analysis (LTEA) Assay for Cyclin D1 (CCND1) using HepaRG (AID 2283451). The following applies: mRNA level, 48 h; actives raise or lower the signal. In outline:
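qRT-PCR (Fluidigm 96.96 array) read-out of transcript level, housekeeping-normalized (ACTB/GAPDH/POLR2A). HepaRG cells, 48 h chemical exposure, 8-point half-log series from 100 uM, 0.5% DMSO vehicle; gain or loss relative to DMSO baseline.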

Read-out in assay [7]: flavin-containing dimethylaniline monooxygenases 3 (FMO3), FMO3 (gene 2328)
As to the kind of experiment: LTEA_HepaRG_FMO3: Life Technologies and Expression Analysis (LTEA) Assay for flavin-containing dimethylaniline monooxygenases 3 (FMO3) using HepaRG (AID 2283453). As to conditions: mRNA level, 48 h; actives raise or lower the signal. In outline: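 Differentiated HepaRG cells in serum-free induction medium, exposed 48 h in duplicate to 8 half-log concentrations up to 100 uM in 0.5% DMSO. FMO3 mRNA by qRT-PCR, normalized to ACTB, GAPDH, POLR2A; bidirectional fit vs DMSO.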

Read-out in assay [8]: Cytochrome P450 (CYP1A1), CYP1A1 (gene 1543)
The assay can be described thus: LTEA_HepaRG_CYP1A1: Life Technologies and Expression Analysis (LTEA) Assay for Cytochrome P450 (CYP1A1) using HepaRG (AID 2283454). The following applies: mRNA level, 48 h; actives raise or lower the signal. An outline of the steps:
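qRT-PCR read-out: CYP1A1 transcript normalized to three housekeeping genes, fitted bidirectionally against 0.5% DMSO vehicle baseline. Human HepaRG cells, 48 h chemical exposure, 8-point half-log series topping at 100 uM.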

Read-out in assay [9]: CFLAR gene, CFLAR (gene 8837)
The assay can be described thus: LTEA_HepaRG_CFLAR: Life Technologies and Expression Analysis (LTEA) Assay for CFLAR gene using HepaRG (AID 2283455). The following applies: mRNA level, 48 h; actives raise or lower the signal. In outline:
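Differentiated HepaRG cells in serum-free induction medium were exposed 48 h in duplicate to eight half-log concentrations up to 100 uM in 0.5% DMSO; mRNA measured by TaqMan qRT-PCR, normalized to ACTB, GAPDH, POLR2A; bidirectional fitting versus DMSO.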

Read-out in assay [10]: Forkhead box O1 (FOXO1), FOXO1 (gene 2308)
The assay can be described thus: LTEA_HepaRG_FOXO1: Life Technologies and Expression Analysis (LTEA) Assay for Forkhead box O1 (FOXO1) using HepaRG (AID 2283456). The following applies: mRNA level, 48 h; actives raise or lower the signal. In outline:
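Differentiated HepaRG cells, in serum-free induction medium with 0.5% DMSO, exposed 48 h in duplicate to 8-point half-log series from 100 uM. FOXO1 mRNA measured by TaqMan qRT-PCR, normalized to ACTB, GAPDH, POLR2A; bidirectional fit versus DMSO.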

Assay [11] is described as follows: CEETOX_H295R_TESTO: CeeTox H295R High-throughput Steroidogenesis Assay for Testosterone (TESTO) (AID 2283457). As to conditions: actives raise or lower the signal. An outline of the steps:
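Readout: testosterone quantified by HPLC-MS/MS (C18, ESI positive) after MTBE liquid-liquid extraction of culture medium. Cells were H295R, 48 h chemical exposure per OECD 456 with modifications. Gain or loss of signal fitted relative to DMSO.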

Read-out in assay [12]: growth arrest and DNA damage 45 (GADD45A), GADD45A (gene 1647)
As to the kind of experiment: LTEA_HepaRG_GADD45A: Life Technologies and Expression Analysis (LTEA) Assay for growth arrest and DNA damage 45 (GADD45A) using HepaRG (AID 2283458). The following applies: mRNA level, 48 h; actives raise or lower the signal. In outline:
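Differentiated HepaRG cells exposed 48 h in serum-free induction medium to 8 concentrations, top 100 uM in half-log steps, 0.5% DMSO. GADD45A mRNA quantified by qRT-PCR, normalized to ACTB, GAPDH and POLR2A; bidirectional fit versus DMSO.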

Read-out in assay [13]: Forkhead box O3 (FOXO3), FOXO3 (gene 2309)
As to the kind of experiment: LTEA_HepaRG_FOXO3: Life Technologies and Expression Analysis (LTEA) Assay for Forkhead box O3 (FOXO3) using HepaRG (AID 2283459). As to conditions: mRNA level, 48 h; actives raise or lower the signal. In outline:
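Differentiated human HepaRG cells, 48 h post-plating, exposed in duplicate for 48 h in serum-free induction medium; 8-point half-log series from 100 uM in 0.5% DMSO. FOXO3 mRNA by TaqMan qRT-PCR, normalized to ACTB/GAPDH/POLR2A; bidirectional fit versus DMSO.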

A short description of assay [14]: CEETOX_H295R_ESTRADIOL: CeeTox H295R High-throughput Steroidogenesis Assay for Estradiol (AID 2283440).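 Also: estradiol secreted into medium quantified by LC-MS/MS after dansyl derivatisation.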 The following applies: actives raise or lower the signal. In outline: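 H295R, 48 h forskolin (10 uM) prestim → 48 h compound, 0.1% DMSO final. Estradiol in medium: MTBE extraction, dansyl chloride derivatization, LC-MS/MS. Fit bidirectional vs DMSO baseline; MTT viability in same wells.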

Assay [15] can be described thus: CEETOX_H295R_PROG: CeeTox H295R High-throughput Steroidogenesis Assay for Progesterone (PROG) (AID 2283442). The following applies: actives raise or lower the signal. An outline of the steps: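 Progesterone read-out: HPLC-MS/MS on MTBE extracts of conditioned medium after 48 h chemical exposure of forskolin-primed (10 uM, 48 h) H295R cells. Gain or loss of signal was fitted relative to DMSO baseline.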

Read-out in assay [16]: catalase (CAT), CAT (gene 847)
As to the kind of experiment: LTEA_HepaRG_CAT: Life Technologies and Expression Analysis (LTEA) Assay for catalase (CAT) using HepaRG (AID 2283452). The following applies: mRNA level, 48 h; actives raise or lower the signal. In outline: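 HepaRG cells in serum-free induction medium, 0.5% DMSO vehicle, exposed 48 h in duplicate over 8 half-log concentrations from 100 uM. CAT mRNA measured by qRT-PCR, normalized to ACTB, GAPDH, POLR2A; bidirectional fit versus DMSO.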

Usually AC50 stands for the concentration at which the activity in the assay is half-maximal.

Active and inactive are the calls of the source. The calls were made as follows: active = hit-call score of the fitted dose curve at least 0.9, where 1 is the maximum; inactive = score below 0.9.

Chain of Fatty acid synthase (Homo sapiens) (P49327 whole entry, looked up): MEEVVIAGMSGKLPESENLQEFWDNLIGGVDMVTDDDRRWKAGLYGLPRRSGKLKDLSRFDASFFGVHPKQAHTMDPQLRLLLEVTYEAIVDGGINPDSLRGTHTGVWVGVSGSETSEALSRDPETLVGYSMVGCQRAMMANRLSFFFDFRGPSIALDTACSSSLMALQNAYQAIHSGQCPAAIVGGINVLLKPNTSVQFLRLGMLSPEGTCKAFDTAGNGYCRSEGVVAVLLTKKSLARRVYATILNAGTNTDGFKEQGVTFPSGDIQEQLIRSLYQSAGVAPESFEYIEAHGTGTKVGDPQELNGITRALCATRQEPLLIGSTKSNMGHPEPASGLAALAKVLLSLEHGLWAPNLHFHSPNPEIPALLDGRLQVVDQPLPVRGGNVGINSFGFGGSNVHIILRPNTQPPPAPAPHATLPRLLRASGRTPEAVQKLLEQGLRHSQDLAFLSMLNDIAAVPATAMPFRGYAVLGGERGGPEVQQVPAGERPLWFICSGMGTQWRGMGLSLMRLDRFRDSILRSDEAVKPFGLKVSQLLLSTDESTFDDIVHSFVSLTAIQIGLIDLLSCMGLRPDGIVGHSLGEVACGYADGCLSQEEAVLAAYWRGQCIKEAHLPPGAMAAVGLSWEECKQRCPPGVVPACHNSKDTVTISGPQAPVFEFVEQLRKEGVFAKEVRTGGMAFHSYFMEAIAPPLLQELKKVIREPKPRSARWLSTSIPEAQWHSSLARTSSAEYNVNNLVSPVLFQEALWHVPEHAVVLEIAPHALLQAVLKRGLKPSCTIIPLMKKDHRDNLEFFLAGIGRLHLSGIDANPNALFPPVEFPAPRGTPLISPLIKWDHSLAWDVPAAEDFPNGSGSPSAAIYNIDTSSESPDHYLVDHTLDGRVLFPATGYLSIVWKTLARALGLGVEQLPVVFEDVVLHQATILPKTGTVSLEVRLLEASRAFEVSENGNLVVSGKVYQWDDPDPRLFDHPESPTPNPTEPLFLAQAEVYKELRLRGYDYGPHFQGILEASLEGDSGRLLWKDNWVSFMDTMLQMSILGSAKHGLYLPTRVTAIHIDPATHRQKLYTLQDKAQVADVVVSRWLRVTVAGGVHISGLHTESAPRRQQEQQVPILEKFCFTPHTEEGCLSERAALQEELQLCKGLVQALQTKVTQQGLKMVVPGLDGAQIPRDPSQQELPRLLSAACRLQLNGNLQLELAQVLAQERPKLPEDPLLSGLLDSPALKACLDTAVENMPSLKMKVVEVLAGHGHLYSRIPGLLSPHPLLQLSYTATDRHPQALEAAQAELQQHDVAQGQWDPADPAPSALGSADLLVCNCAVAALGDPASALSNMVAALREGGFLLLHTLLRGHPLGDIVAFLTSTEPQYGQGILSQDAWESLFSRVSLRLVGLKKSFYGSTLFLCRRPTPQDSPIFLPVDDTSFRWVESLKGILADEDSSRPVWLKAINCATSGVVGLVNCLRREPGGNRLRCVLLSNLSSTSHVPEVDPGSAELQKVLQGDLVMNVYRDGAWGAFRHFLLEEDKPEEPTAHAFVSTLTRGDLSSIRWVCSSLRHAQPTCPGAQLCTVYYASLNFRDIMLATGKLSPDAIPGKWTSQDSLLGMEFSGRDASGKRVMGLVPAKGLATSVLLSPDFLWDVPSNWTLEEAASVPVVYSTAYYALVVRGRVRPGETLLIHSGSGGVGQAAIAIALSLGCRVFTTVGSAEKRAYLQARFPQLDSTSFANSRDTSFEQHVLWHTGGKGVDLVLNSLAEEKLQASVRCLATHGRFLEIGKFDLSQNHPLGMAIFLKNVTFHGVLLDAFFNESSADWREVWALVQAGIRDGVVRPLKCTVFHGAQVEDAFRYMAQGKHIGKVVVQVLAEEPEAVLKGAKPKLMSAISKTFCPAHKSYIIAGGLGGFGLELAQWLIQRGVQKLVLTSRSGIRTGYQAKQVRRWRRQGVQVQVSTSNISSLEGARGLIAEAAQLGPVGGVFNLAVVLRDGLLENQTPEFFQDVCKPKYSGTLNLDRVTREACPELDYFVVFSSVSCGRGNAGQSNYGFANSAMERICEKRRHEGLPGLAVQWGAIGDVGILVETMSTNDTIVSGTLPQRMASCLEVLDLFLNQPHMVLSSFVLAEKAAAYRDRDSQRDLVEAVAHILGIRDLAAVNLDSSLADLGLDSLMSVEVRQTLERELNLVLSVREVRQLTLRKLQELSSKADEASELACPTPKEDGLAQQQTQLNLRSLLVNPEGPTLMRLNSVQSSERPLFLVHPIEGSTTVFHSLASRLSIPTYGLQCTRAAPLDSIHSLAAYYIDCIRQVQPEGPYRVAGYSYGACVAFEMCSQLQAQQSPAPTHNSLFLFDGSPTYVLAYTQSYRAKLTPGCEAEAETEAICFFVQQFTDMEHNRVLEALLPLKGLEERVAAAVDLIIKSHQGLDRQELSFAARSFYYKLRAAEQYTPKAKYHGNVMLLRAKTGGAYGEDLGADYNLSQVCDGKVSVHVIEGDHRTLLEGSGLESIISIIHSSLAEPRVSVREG

For `CCOc1cc(C(C)(C)C)ccc1C1COC(c2c(F)cccc2F)=N1` (stereo not drawn), the call in [1], in [2], in assay [3], in [4], in assay [5] and in [6] was inactive. In addition, the outcome in assay [7], in assay [9], in assay [10], in assay [11], in [12] and in assay [13] was inactive. The AC50 in assay [8] is 19.2 µM (active).

In the case of `CCSC(=O)N1CCCCCC1`, the compound was called inactive in [14], in assay [2], in assay [15], in assay [3], in assay [6] and in assay [16]. Moreover, the outcome in [7], in [8], in assay [9], in [10], in assay [12] and in assay [13] was inactive.

Regarding `CC(C)=CC1C(C(=O)OCc2coc(Cc3ccccc3)c2)C1(C)C` (stereo not drawn), the compound was classed as inactive in [3], in assay [4], in assay [6], in assay [16], in [7] and in [9]. In addition, the result in assay [10], in [12] and in [13] was inactive. Moreover, the half-maximal activity concentration (AC50) in assay [8] is 60.8 µM (active).

Take `N#Cc1c[nH]cc1-c1cccc2c1OC(F)(F)O2`: the AC50 in assay [3] is 1.51 µM (active); in assay [6], 50 µM (active); in assay [7], 71.8 µM (active); in assay [8] it was 77.2 µM (active); in assay [9], 14.7 µM (active); in assay [13], 12.3 µM (active). The result in assay [4], in assay [10] and in [12] was inactive.

As to `COC(=O)NS(=O)(=O)c1ccc(N)cc1`, the outcome in assay [3], in [4], in assay [6], in assay [7], in [8] and in assay [9] was inactive. The compound was classed as inactive in assay [10], in assay [12] and in assay [13].
